HT1080 IDH1KD tx = qHTS for induction of synthetic lethality in tumor cells producing 2HG: qHTS for the HT-1080-IDH1KD cell line; HT-1080 IDH1 knockdown viability, ATP luminescence, 48 h; Potency, µM (doses to about 46.1 µM), for the others: at the highest dose activity, negative = toxicity, hits mostly cytotoxic; actives 2% (n = 360,000);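 note: 0% = DMSO wells and -100% = cell-free medium wells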
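After a 2 h attachment period, IDH1KD HT-1080 cells took pin-transferred compound for 48 h at 37 °C; ATP-based luminescence after 10 min room-temperature reagent incubation reported viability.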
HepG2 tox = qHTS for Inhibitors of TGF-b: Cytotox Counterscreen; HepG2 CAGA-GFP viability, ATP luminescence, 18 h; AID 588856, 2011; Potency, µM (top dose mostly 46.1 µM), inactives show at the highest dose activity change, negative = cytotoxicity, usual class: cytotoxic; actives 0.76% (n = 410,000)
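CellTiter-Glo luminescence gave cytotoxicity after 18 hours at 37 degrees C. The cells were HepG2 CAGA-GFP in 1% FBS DMEM, stimulated with 500 pg/mL TGF-beta after compound addition. %Activity was normalised to no-cell wells (complete cell-killing) and DMSO (no toxicity), and curves were fitted and classified.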
TGFb inhibitor = qHTS for Inhibitors of TGF-b. Potency, µM (doses to about 46.1 µM), without a hit: top-dose activity, negative = inhibition, usual class: inhibitors. HepG2 CAGA-GFP TGF-b/SMAD3 reporter, GFP fluorescence, 18 h; TGF-beta stimulated, 500 pg/mL final. AID 588855, 2011. actives 1.2% (n = 410,000); note: % is set by controls: 0 for no effect and ±100 for the full control effect; nearly all actives have a fitted effect of over 65% in size
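Per well, imaged GFP fluorescence of HEPG2 CAGA-GFP cells gives the signal; cells get compound, then TGF-beta (500 pg/mL final), 18 h at 37 degrees C; %Activity versus -TGF-beta and +DMSO controls.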
ATXN2 expr inh = Primary qHTS for Inhibitors of ATXN expression | actives 0.72% (n = 360,000) | HEK-293 ATXN2-luciferase reporter, luminescence, 24 h | Potency, µM (titrated, usually from 57 µM), inactives show top-dose activity change, negative = inhibition, hits mostly inhibitors; note: % is set by controls: 0 for no effect and ±100 for the full control effect; nearly all actives have a fitted effect of over 55% in size
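qHTS (up to 57 uM final) was run with 24 h compound exposure of reporter cells at 37 °C. Each well was multiplexed: SteadyGlo luminescence measured ATXN2-luciferase expression after a fluorogenic Gly-Phe-AFC viability readout (25 uM final).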
ATXN viability = Viability Counterscreen for Primary qHTS for Inhibitors of ATXN expression. S2 cells (HEK-293 line with an ATXN2-luciferase reporter) viability, CellTiter-Fluor protease fluorescence, 24 h. Potency, µM (top dose mostly 56.7 µM), hits mostly cytotoxic. actives 0.49% (n = 400,000). AID 651635, 2014; note: nearly all actives have a fitted effect of over 40% in size
HT1080-NT tox = qHTS for induction of synthetic lethality in tumor cells producing 2HG: qHTS for the HT-1080-NT fibrosarcoma cell line; actives 1.6% (n = 360,000); Potency, µM (doses to about 46.1 µM), inactives show at the highest dose activity, negative = less viability, actives largely listed as cytotoxic; HT-1080-NT fibrosarcoma viability, CellTiter-Glo ATP luminescence, 48 h; AID 686970, 2013;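 note: NT is the 2HG producing partner of a matched IDH1 knockdown line; 0% = DMSO-treated cells and -100% = media-only wells without cells; nearly all actives have a fitted effect of over 55% in size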
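HT-1080-NT fibrosarcoma cells (2HG-overproducing), 750 cells/well in RPMI with 5% FBS, dosed after 2 h and incubated 48 h at 37C. CellTiter-Glo luminescence normalized to DMSO and no-cell wells; concentration-response curves fitted and classed.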
The depositor's hits bear a star; [ ] = another dose, or the depositor's remark. Shown are actives, neighbours in structure and some others; about 3.8% of the full set was active somewhere. Calls come from the whole dose curve; as a rule, active = well fitted curve in the direction sought with a large enough effect; inconclusive = small, poorly fitted or top-dose-only effect, or another doubt; inactive = no such curve, though single readings can be large; an effect the other way counts as inactive or inconclusive. Potency is the fitted concentration of half-maximal effect.

O=C1c2[nH]nc(-c3ccccc3O)c2C(c2cccc(OCc3ccccc3)c2)N1CCCO (stereo not drawn) was read as HepG2 tox -102% and TGFb inhibitor 10µM*.
Screening O=C(O)CCC(=O)N1CCN(S(=O)(=O)c2ccc3ccccc3c2)CC1 returned HT1080 IDH1KD tx -2%, HepG2 tox -6%, TGFb inhibitor 2%, ATXN2 expr inh 21%, ATXN viability inactive and HT1080-NT tox -8%.
For CCCCN(CC)CCCNC(=O)c1cc2c(=O)n(CC)c3ccccc3c2s1 the results were HT1080 IDH1KD tx 29µM*, HepG2 tox -100%, TGFb inhibitor 13µM*, ATXN2 expr inh inconclusive, ATXN viability inconclusive and HT1080-NT tox 18µM*.
CNCc1cc(Br)c(OCC(=O)Nc2ccccc2OC)c(OC)c1 was read as HT1080 IDH1KD tx inconclusive, HepG2 tox -23%, TGFb inhibitor -22%, ATXN2 expr inh -31%, ATXN viability inconclusive and HT1080-NT tox inconclusive.
For Cc1ccc(N/N=C(\Cc2nc3ccccc3[nH]2)c2ccccc2)cc1 the results were HT1080 IDH1KD tx 0.92µM*, HepG2 tox -1%, TGFb inhibitor inconclusive, ATXN2 expr inh 30%, ATXN viability inconclusive and HT1080-NT tox 1.3µM*.
Screening COc1ccc(/C=N/NC(=O)c2cccnc2)cc1COc1ccc([N+](=O)[O-])cc1 returned HT1080 IDH1KD tx 6.5µM*, HepG2 tox 19%, TGFb inhibitor 7%, ATXN2 expr inh inconclusive, ATXN viability inactive and HT1080-NT tox inconclusive.
`Oc1ccc(COCc2ccccc2)c2cccnc12` gave HT1080 IDH1KD tx inconclusive, HepG2 tox -56%, TGFb inhibitor -22%, ATXN2 expr inh -19%, ATXN viability inactive and HT1080-NT tox inconclusive.
OC(c1ccccc1)(c1nc(-c2cccc(F)c2)cs1)C(F)(F)F (stereo not drawn) was read as HT1080 IDH1KD tx inconclusive, HepG2 tox -89%, TGFb inhibitor inconclusive, ATXN2 expr inh -31%, ATXN viability inconclusive and HT1080-NT tox 18µM*.
`O=C(NC1CCCCC1)C1c2ccccc2OCC(=O)N1CCc1c[nH]c2ccccc12` (stereo not drawn) gave HT1080 IDH1KD tx 26µM*, ATXN2 expr inh -1%, ATXN viability inconclusive and HT1080-NT tox 0%.
`CNC(=O)c1cnn(-c2nc(N)c3ncn([C@@H]4O[C@H](CO)[C@@H](O)[C@H]4O)c3n2)c1` gave ATXN2 expr inh -10% and ATXN viability inactive.
For CCCCN(CC)CCNC(=O)c1cc2c(=O)n(C)c3ccccc3c2s1 the results were HT1080 IDH1KD tx inconclusive, HepG2 tox 13µM*, TGFb inhibitor inconclusive, ATXN2 expr inh -32%, ATXN viability inactive and HT1080-NT tox inconclusive.
Clc1ccc(CN=C(Nc2ccccc2)NC2CCCCC2)cc1 was read as HT1080 IDH1KD tx 16µM*, HepG2 tox -87%, TGFb inhibitor inconclusive, ATXN2 expr inh inconclusive, ATXN viability inconclusive and HT1080-NT tox 21µM*.
Cc1ccc(C)c(C(=O)C[n+]2cccc(Br)c2)c1 was read as HepG2 tox -9% and TGFb inhibitor 4%.
CCN1CCc2c(sc(NC(=O)c3cc4ccccc4cc3OC)c2C(N)=O)C1 was read as HT1080 IDH1KD tx 8.2µM*, HepG2 tox -111%, TGFb inhibitor inconclusive, ATXN2 expr inh -36%, ATXN viability inactive and HT1080-NT tox 6.5µM*.
`CC1CCC/C=C/C(=O)c2c(O)cc(O)cc2CC(=O)O1` (stereo not drawn) gave HT1080 IDH1KD tx 21µM*, HepG2 tox -68%, TGFb inhibitor 7.1µM*, ATXN2 expr inh 10µM*, ATXN viability 11µM* and HT1080-NT tox 18µM*.
`O=C(Nc1cccc(Br)c1)c1ccc(CN2CCc3ccccc3C2)cc1` gave HT1080 IDH1KD tx inconclusive, HepG2 tox -18%, TGFb inhibitor inconclusive, ATXN2 expr inh -32%, ATXN viability inactive and HT1080-NT tox 16µM*.
Screening CCCCNc1c(-c2ccc(SC3CCCCC3)c(OC)c2)nc2ccc(C)cn12 returned HT1080 IDH1KD tx inconclusive, HepG2 tox 8.9µM*, TGFb inhibitor inconclusive, ATXN2 expr inh inconclusive, ATXN viability inconclusive and HT1080-NT tox inconclusive.
COc1ccc(N(Cc2cc3cccc(C)c3[nH]c2=O)C(=O)c2cccc(Cl)c2)cc1 was read as HepG2 tox -20%, TGFb inhibitor -29%, ATXN2 expr inh -27% and ATXN viability inconclusive.
For CC(C)(CNC(=O)c1cnn(-c2nccc(-c3cc4ccccc4o3)n2)c1C1CC1)N1CCOCC1 the results were ATXN viability inactive.
Cc1ccc2c(C(=O)CCl)c(C)[nH]c2c1 was read as HT1080 IDH1KD tx 21µM*, HepG2 tox -96%, TGFb inhibitor inconclusive, ATXN2 expr inh 20%, ATXN viability inactive and HT1080-NT tox inconclusive.
`Cc1oc2ncn(CC(C)C)c(=O)c2c1C(=O)NCCCN1CCC(C)CC1` gave HepG2 tox 0%, TGFb inhibitor 6%, ATXN2 expr inh -11% and ATXN viability inactive.
Screening CS(=O)(=O)c1ccc(C(=O)N2CC(=O)Nc3ccccc32)cc1 returned HT1080 IDH1KD tx 0%, HepG2 tox -2%, TGFb inhibitor 2%, ATXN2 expr inh -9%, ATXN viability inactive and HT1080-NT tox 11%.
Screening Cn1nc(C(=O)OCc2ccc(Br)cc2F)c2ccccc2c1=O returned HT1080 IDH1KD tx 6%, HepG2 tox -12%, TGFb inhibitor -9%, ATXN2 expr inh -1%[11.3 µM], ATXN viability inactive and HT1080-NT tox 0%.
`CC1=CC(=O)C(Sc2ccc(C)cc2)=CC1=O` gave HT1080 IDH1KD tx inconclusive, HepG2 tox -94%, TGFb inhibitor inconclusive and HT1080-NT tox 21µM*.
`CN(C)CCCNc1ncnc2c1cnn2-c1ccccc1` gave HT1080 IDH1KD tx -12%, HepG2 tox -15%, TGFb inhibitor -14%, ATXN2 expr inh 5%, ATXN viability inactive and HT1080-NT tox 11%.
